Among the data in PubChem BioAssay AID2058 (Sanford-Burnham Center for Chemical Genomics, 2009) are inhibition values, retold here.

By inhibition is commonly meant the change of the read-out against control, counted positive when it falls.

The campaign covered roughly 290,000 compounds. About 150 (0.052%) were called active. The full list was thinned out, with actives kept by preference. Results with a measured potency or affinity are listed apart. A number with no mark means an inactive call.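 How the source made its calls: active means inhibition of at least 50% with at least 30 cells and total cytoplasm GFP at most 10,000,000; inconclusive means under 30 cells or total GFP of 10,000,000 plus; inactive means the rest.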

The target of this assay is G-protein coupled receptor 35 (Homo sapiens) (UniProt Q9HC97). Kind of assay: inhibition of zaprinast-stimulated GPR35 beta-arrestin translocation – imaging, U2OS, beta-arrestin-GFP, zaprinast agonist, primary screen (AID 2058). To be noted: zaprinast antagonism, at 10 µM, stronger effect = higher value.
Chain of G-protein coupled receptor 35 (Homo sapiens) (Q9HC97 whole entry, looked up): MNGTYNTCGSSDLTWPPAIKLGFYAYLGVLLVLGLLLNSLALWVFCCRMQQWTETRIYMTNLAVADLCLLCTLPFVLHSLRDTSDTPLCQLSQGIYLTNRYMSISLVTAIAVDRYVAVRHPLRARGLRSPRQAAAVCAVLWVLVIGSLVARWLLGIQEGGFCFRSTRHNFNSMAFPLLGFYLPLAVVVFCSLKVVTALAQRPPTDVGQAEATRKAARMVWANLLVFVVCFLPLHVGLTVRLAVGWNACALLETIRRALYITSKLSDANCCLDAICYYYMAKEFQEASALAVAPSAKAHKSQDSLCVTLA
`COc1c(S(=O)(=O)Nc2cccnc2)ccc(Cl)c1Cl`: the inhibition was 0.5%. As to `O=C(NN1CCOCC1)c1ccccc1Br`, the inhibition is 2.6%. Take `COC(=O)c1cnn(-c2ccc(F)cc2F)c1/C=N/NC(N)=S`: the inhibition is 17.4%. Next, `C=CCC(O)(CC=C)CNC(=O)C1CCC(=O)N(CCCc2ccccc2)C1` (stereo unspecified): 1.6%; `COc1ccc(NC(=O)c2cc3c([nH]c4ccccc43)c(C)n2)cc1`: -5.7%.

Regarding `CCOC(=O)c1ccccc1NC(=O)Cn1cnc2c(oc3ccccc32)c1=O`, the inhibition is 8.3%. Consider `O=[N+]([O-])c1c(-c2cn[nH]c2)n[nH]c1-c1cn[nH]c1`, for which the inhibition is -2%. With `Brc1ccc(N=C/C=C/C=C/Nc2ccc(Br)cc2)cc1` the figure was 40.6%; with `COC(=O)c1cccc(NC(=O)c2nn(C(C)C)c(=O)c3ccccc23)c1`, 25.1%. For `O=C(CSCc1ccc(Cl)cc1)Nc1ccc(Br)cc1C(=O)O`, the inhibition is 2.2%. For the compound `COC(=O)c1ccc(Cn2nc(C)c(Br)c2C)cc1`, the inhibition is 4%. With `CN(C)/C=C1\SC(=S)N(c2ccc(Br)cc2)C1=O`, the inhibition was 21.4%. As to `Cn1cc(/C=C/C(=O)N2CCCC(C(=O)c3ccc(C(C)(C)C)cc3)C2)cn1` (stereo unspecified), the inhibition is -6.4%. For `CC(=O)Nc1sc(N/N=C/c2ccc(C)cc2)nc1-c1ccc(C)cc1`, the inhibition is -2.6%.

Regarding `CC(/C=C1\SC(=O)N(CC(=O)Nc2ccc(O)cc2)C1=O)=C\c1ccccc1`, the inhibition was -6.3%.

For `N#C/C(=C/c1ccc(N2CCOCC2)o1)c1ccc(Cl)cc1`, the inhibition is -12.2%. `CC(=O)c1cc2c(cc1N/C(=N/S(=O)(=O)c1ccccc1)c1ccc(Cl)cc1)OCO2`: the inhibition is 13.2%. For `COC(=O)c1[nH]c2cccc(C)c2c1NC(=O)CN1CCN(C(=O)c2ccco2)CC1`, the inhibition is 21.8%.

In the case of `COc1ccc(-c2cc3c(=O)n(CC(=O)NC4CCN(Cc5ccccc5)CC4)ncn3n2)cc1`, the inhibition is 19.6%. As for `COc1ccccc1NC(=O)N1CCN(Cc2ccc3c(c2)OCO3)CC1`, the inhibition is -7.3%.

As for `COC(=O)c1cc(NC(=O)c2cccc(Cl)c2)c(=O)oc1/C=C/Nc1cc(C)cc(C)c1`, the inhibition is 93.3% (active).

For `S=c1nc(-c2ccccc2)n(Cc2cccnc2)c2c1CCCC2`, the inhibition was 14.8%. `C=CCN1C(=O)/C(=C/C=C2/N(CC)c3ccc(S(=O)(=O)N(C)C)cc3N2CC)SC1=S`: the inhibition is 9.4%. Take `COc1ccc(C2SCCN2C(=S)Nc2ccc(F)cc2)cc1` (stereo unspecified): the inhibition is -0.3%. For `O=C(NCc1nnc(SCc2ccc(C(F)(F)F)cc2)n1-c1ccccc1)C12CC3CC(CC(C3)C1)C2`, the inhibition is 89.4% (active). With `N#CC(C#N)=C1C=C2C=C(N3CCCCCC3)CCC2CC1` (stereo unspecified), the inhibition is 46%.
